Among the test systems are HCT-15 colon; HT29 colon; SNB-75 CNS; SNB-19 CNS; U251 CNS; PC-3 prostate; SK-MEL-5 melanoma; UACC-62 melanoma; LOX IMVI melanoma; SK-MEL-28 melanoma; SK-MEL-2 melanoma; SN12C renal; UO-31 renal; TK-10 renal; ACHN renal; A498 renal; MOLT-4 leukemia; CAKI-1 renal; CCRF-CEM leukemia.
Common to all, as to assay: NCI-60 one-dose screen, 48 h (100 = growth as untreated, 0 = no growth, -100 = all killed)
What all share (conditions): 10 µM unless noted

SMILES strings stand for the structures. Compounds without any hit were thinned out: in the full panel of roughly 83,000, 20% have a hit.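 Activity criterion: percent growth below 10, measured after cells in 96-well plates were exposed to a single compound concentration for 48 hours.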 Values without a mark were called inactive. The source made the active and inactive calls.

The text below walks through data of PubChem BioAssay (NCI).

For the molecule `O=c1oc2cc(OS(=O)(=O)c3ccccc3)c(Cl)cc2c2c1CCCCCC2`, the growth in the assay on HCT-15 colon was 84.6%; in the assay with HT29 colon it was 67.7%; in the assay with SNB-75 CNS it was 83.1%; with SNB-19 CNS, 93.3%; in the assay on U251 CNS, 87.5%; with PC-3 prostate, 73.9%. For the same molecule, the growth is 77.9% in the assay on SK-MEL-5 melanoma; 70.3% in the assay with UACC-62 melanoma; 90.1% in the assay with LOX IMVI melanoma; 91.2% in the assay on SK-MEL-28 melanoma; 106% with SK-MEL-2 melanoma; 87.2% in the assay on SN12C renal. Further, the growth in the assay with UO-31 renal was 71.5%; in the assay with TK-10 renal, 111%; in the assay on ACHN renal, 88.2%; with A498 renal it was 86.1%; in the assay with MOLT-4 leukemia, 77.4%.

Take `CNC(=O)Cc1nc(-c2cccc(NS(=O)(=O)c3c(F)cccc3F)c2F)c(-c2ccnc(Nc3ccccc3)n2)s1`: the growth in the assay on HCT-15 colon is 72.1%; in the assay with HT29 colon, 6.8% (active); with SNB-75 CNS it was 58.2%; in the assay with SNB-19 CNS, 75.4%; with U251 CNS, 86.6%; with PC-3 prostate, 81.8%. The growth is 63.2% in the assay on SK-MEL-5 melanoma; 5.51% (active) with UACC-62 melanoma; 9.18% (active) with LOX IMVI melanoma; 15.2% in the assay on SK-MEL-28 melanoma; 55.2% in the assay with SK-MEL-2 melanoma; 40.5% in the assay with SN12C renal. In addition, the growth is 27.3% in the assay with UO-31 renal; 42.7% with TK-10 renal; 10.7% in the assay on ACHN renal; 41.5% with CAKI-1 renal; 87.6% with CCRF-CEM leukemia; 68.4% with MOLT-4 leukemia.

With `O=C(Nc1ccc(OCc2nnc(-c3ccc(Cl)cc3)o2)c(F)c1)Nc1ccc(Cl)c(Cl)c1`, the growth was 48.4% in the assay on HCT-15 colon; 32.8% in the assay on HT29 colon; 6.81% (active) with SNB-75 CNS; 71.8% with SNB-19 CNS; 46.8% in the assay on U251 CNS; 44.4% with PC-3 prostate. Further, the growth in the assay with SK-MEL-5 melanoma is 75.6%; in the assay with UACC-62 melanoma, 60.9%; with LOX IMVI melanoma, 24.5%; in the assay on SK-MEL-28 melanoma it was 61.5%; in the assay on SK-MEL-2 melanoma, 81.5%; with SN12C renal, 90.9%. Moreover, the growth with UO-31 renal was 56.3%; with TK-10 renal it was 77.5%; in the assay on ACHN renal it was 3.37% (active); in the assay on A498 renal it was 67.9%; with CCRF-CEM leukemia, 51.7%; in the assay with MOLT-4 leukemia, 45.2%.

For `O=Nc1c(-c2c(O)[nH]c3ccc([N+](=O)[O-])cc23)[nH]c2ccc(O)cc12`, the growth was 10.3% in the assay on HCT-15 colon; 69.2% in the assay with HT29 colon; -28.1% (active) in the assay with SNB-75 CNS; 17.5% in the assay with SNB-19 CNS; 0.602% (active) in the assay with U251 CNS; 2.12% (active) with PC-3 prostate. For the same molecule, the growth is -40.9% (active) in the assay with SK-MEL-5 melanoma; -34.4% (active) in the assay with UACC-62 melanoma; -32.4% (active) with LOX IMVI melanoma; -11% (active) in the assay with SK-MEL-28 melanoma; -55% (active) with SK-MEL-2 melanoma; 23.7% with SN12C renal. Moreover, the growth in the assay with UO-31 renal is -1.14% (active); in the assay on TK-10 renal it was 49.9%; in the assay on ACHN renal it was -25.8% (active); in the assay on CAKI-1 renal, -14.3% (active); in the assay with CCRF-CEM leukemia it was 0.486% (active); in the assay with MOLT-4 leukemia, 2.17% (active).

Consider `CC(C)(C)c1ccc(S(=O)(=O)Oc2ccc3c4c(c(=O)oc3c2)CCCCC4)cc1`, for which the growth in the assay with HCT-15 colon was 30.5%; with HT29 colon, 15.8%; with SNB-75 CNS, 39.1%; in the assay on SNB-19 CNS, 82%; with U251 CNS, 54.3%; with PC-3 prostate, 32.9%. The growth was -3.23% (active) in the assay on SK-MEL-5 melanoma; 30.3% with UACC-62 melanoma; 43.2% in the assay on LOX IMVI melanoma; 39.4% in the assay with SK-MEL-28 melanoma; 45% with SK-MEL-2 melanoma; 63.3% in the assay with SN12C renal. Besides, the growth was 43.4% in the assay on UO-31 renal; 87.1% with TK-10 renal; 30.3% in the assay on ACHN renal; -0.52% (active) in the assay with A498 renal; 54.7% in the assay on MOLT-4 leukemia.

On to `CC(C(=O)n1cc(-c2ccccc2)c(-c2ccccc2)c1)c1ccccc1` (configuration not stated), for which the growth in the assay with HCT-15 colon was 112%; in the assay with HT29 colon it was 107%; with SNB-75 CNS it was 92.9%; in the assay with SNB-19 CNS, 102%; with U251 CNS it was 91.1%; with PC-3 prostate it was 95.9%. Also, the growth was 99.1% in the assay on SK-MEL-5 melanoma; 106% in the assay on UACC-62 melanoma; 97.8% with LOX IMVI melanoma; 112% in the assay with SK-MEL-28 melanoma; 104% in the assay with SK-MEL-2 melanoma; 108% with SN12C renal. Further, the growth with UO-31 renal was 88.6%; in the assay with TK-10 renal, 98.8%; in the assay on ACHN renal, 115%; in the assay with CAKI-1 renal it was 91.6%; with CCRF-CEM leukemia it was 103%; in the assay with MOLT-4 leukemia it was 102%.

For `COc1cccc(/C=C/C(=O)c2sc(Nc3ccc(O)cc3)nc2C)c1`, the growth in the assay with HCT-15 colon was 83.7%; in the assay on HT29 colon it was 82%; with SNB-75 CNS, 84.1%; with SNB-19 CNS it was 95.1%; in the assay with U251 CNS, 89.6%; with PC-3 prostate, 85.9%. Besides, the growth is 95.4% in the assay with SK-MEL-5 melanoma; 94.4% with UACC-62 melanoma; 87.5% in the assay on LOX IMVI melanoma; 102% in the assay with SK-MEL-28 melanoma; 79.9% in the assay with SK-MEL-2 melanoma; 86.2% in the assay with SN12C renal. For the same molecule, the growth in the assay on UO-31 renal was 62%; in the assay with TK-10 renal, 114%; in the assay on ACHN renal it was 98.1%; in the assay on CAKI-1 renal, 105%; with CCRF-CEM leukemia, 13.3%; in the assay on MOLT-4 leukemia, 30.8%.

For the molecule `Nc1c(C(=O)Nc2ccccc2)sc2nc3c(cc12)CN(Cc1ccccc1)CC3`, the growth is 73.3% with HCT-15 colon; 78.8% in the assay on HT29 colon; -46.2% (active) in the assay with SNB-75 CNS; 76.1% with SNB-19 CNS; 75% in the assay with U251 CNS; 67.3% with PC-3 prostate. For the same molecule, the growth in the assay with SK-MEL-5 melanoma was 85.6%; in the assay with UACC-62 melanoma, 70.6%; with LOX IMVI melanoma, 67%; with SK-MEL-28 melanoma, 60.3%; in the assay on SK-MEL-2 melanoma, 103%; in the assay with SN12C renal, 70.3%. Also, the growth with UO-31 renal is 49.8%; in the assay on TK-10 renal it was 53.9%; in the assay on ACHN renal, 38.1%; in the assay with A498 renal, 26.5%; with CCRF-CEM leukemia, 98.6%; with MOLT-4 leukemia, 92.3%.
